GoLoco inh red: inhibitors of human Gai1-RGS12 GoLoco interaction (red fluorophore). P63096. Gai1:RGS12 GoLoco peptide FP, rhodamine, 10 min. Potency, µM (series often up to 61.6 µM), actives largely listed as inhibitors. 230,000 tested, 0.44% active. AID 880; active means well fitted inhibition curve with a large enough effect, not every such curve was filed as active; inactive means no such curve, though single readings can be large or run the other way; further: nearly all actives have a fitted effect of over 30% in size
Target sequence (P63096 whole entry, looked up): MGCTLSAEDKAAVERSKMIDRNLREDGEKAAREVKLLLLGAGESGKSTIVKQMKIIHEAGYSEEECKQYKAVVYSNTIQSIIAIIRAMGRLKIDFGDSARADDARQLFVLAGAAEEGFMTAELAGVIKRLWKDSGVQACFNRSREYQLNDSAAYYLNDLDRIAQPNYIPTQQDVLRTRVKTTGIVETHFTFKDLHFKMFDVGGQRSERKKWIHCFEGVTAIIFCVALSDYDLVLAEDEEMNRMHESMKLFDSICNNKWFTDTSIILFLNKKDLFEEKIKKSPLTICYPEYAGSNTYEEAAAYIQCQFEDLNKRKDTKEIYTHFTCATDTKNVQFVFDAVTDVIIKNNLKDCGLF
TexasRed fluor: Texas Red fluorescence interference in TRb-SRC2 counter-screen. TRb/SRC2 Texas Red total fluorescence interference. Potency, µM (titrated, usually from 106 µM). 280,000 tested, 0.29% active. AID 1479; active means well fitted curve in either direction with a large enough effect; inconclusive means small, poorly fitted or top-dose-only effect
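Flags fluorescent or light-absorbing compounds by total fluorescence, S + 2P, at 555 nm excitation and 632 nm emission. Mixture: 20 nM Texas Red SRC2 peptide, 0.6 uM human TRb LBD, 1 uM T3, 5% DMSO; compound exposure 5 h at ambient temperature.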
RECQ1 inh-1: RECQ1 (human) helicase inhibition; 240,000 tested, 0.54% active; Potency, µM (titrated, usually from 57.3 µM), actives largely listed as inhibitors; P46063; RECQ1 DNA unwinding, red fluorescence kinetic read; AID 2549; further: nearly all actives have a fitted effect of over 30% in size
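RECQ1T1 50 nM; forked duplex (20 bp + 30-nt ss tails) 200 nM, ATP 2 mM final; pH 8.0, 2 mM MgCl2, 2.5 ug/ml poly(dI-dC); 15 min compound preincubation; discontinuous kinetic read over 2 h at RT.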
TRb-SRC2 inh: TRbeta-SRC2 interaction inhibition | P10828 | TRbeta-SRC2 peptide binding, fluorescence polarization; receptor liganded with 1 µM T3 | AID 1469 | 280,000 tested, 0.065% active | Potency, µM (doses to about 106 µM), usual class: inhibitors; further: nearly all actives have a fitted effect of over 50% in size
Target sequence (P10828 whole entry, looked up): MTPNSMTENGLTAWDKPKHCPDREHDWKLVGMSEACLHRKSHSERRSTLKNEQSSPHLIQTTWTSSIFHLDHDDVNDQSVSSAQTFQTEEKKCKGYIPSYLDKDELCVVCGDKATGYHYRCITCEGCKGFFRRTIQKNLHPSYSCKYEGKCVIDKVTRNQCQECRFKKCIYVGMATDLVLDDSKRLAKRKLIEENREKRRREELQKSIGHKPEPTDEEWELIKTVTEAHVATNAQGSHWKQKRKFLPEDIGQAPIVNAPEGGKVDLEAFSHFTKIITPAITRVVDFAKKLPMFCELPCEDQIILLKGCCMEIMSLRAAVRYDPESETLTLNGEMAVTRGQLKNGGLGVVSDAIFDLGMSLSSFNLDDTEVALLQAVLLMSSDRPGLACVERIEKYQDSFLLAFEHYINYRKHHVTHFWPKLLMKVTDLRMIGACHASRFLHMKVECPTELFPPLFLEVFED
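Assay buffer: 20 mM Tris-HCl, 100 mM NaCl, 10% glycerol, 1 mM EDTA, 0.01% NP-40, 1 mM DTT, 1 uM T3, 5% DMSO; TRb LBD 0.6 uM, Texas Red SRC2 20 nM; FP after 5 hr.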
BLM inh: inhibitors of human Bloom syndrome helicase BLM; P54132; recombinant BLM DNA unwinding, fluorescence dequenching; Potency, µM (series often up to 56.1 µM), actives largely listed as inhibitors; 350,000 tested, 0.2% active; further: nearly all actives have a fitted effect of over 35% in size
ERG-DNA inh: blocks human ERG Ets domain binding to DNA; P11308; fluorescence polarization, His-ERG Ets domain / labelled DNA; Potency, µM (top dose mostly 76.9 µM), actives largely listed as inhibitors; 370,000 tested, 0.028% active; active means well fitted inhibition curve with a large enough effect in the polarisation, with a control signal flat; inconclusive means small, poorly fitted or top-dose-only effect, or effect the other way, or a change in a side signal; inactive means no such curve, though single readings can be large or run the other way; the % refers to the polarisation;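 further: polarization taken with two DNA probes labelled with fluorescein and Texas red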
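His-tagged ERG Ets domain (1 uM in the protein solution; 300mM KCl, 50mM Tris-HCl, 1mM EDTA, 1mM DTT, pH 7.5) received compound, then a probe mix of 5 nM fluorescein-DNA and 100nM Texas-615-DNA. Fluorescence polarization was read for both dyes.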
RECQ1 inh conf: confirmation of human RECQ1 helicase inhibitors | shares compounds with RECQ1 inh-1 | RECQ1 helicase DNA unwinding, fluorescence | Potency, µM (doses to about 229 µM), usual class: inhibitors | 610 tested, 28% active; further: nearly all actives have a fitted effect of over 45% in size
ADP FP counter: counter-screen for RECQ1 inhibitors: ADP displacement; shares compounds with RECQ1 inh-1; ADP fluorescence polarization displacement counterscreen; Potency, µM (doses to about 228 µM), actives largely listed as inhibitors; 530 tested, 27% active; AID 2711; further: nearly all actives have a fitted effect of over 45% in size
RECQ1 inh-2: RECQ1 helicase inhibition confirmed, round 2 | shares compounds with RECQ1 inh-1 | recombinant RECQ1 DNA unwinding, red fluorescence | Potency, µM (titrated, usually from 119 µM), hits mostly inhibitors | 1,100 tested, 15% active; further: nearly all actives have a fitted effect of over 50% in size
Large screens that a line does not name were inactive (follow-up assays come after a bar, where shown); [ ] = dose if it differs, or a comment. Rows were chosen to be rich in hits. Some 0.71% of all compounds tested hit in one or more screens of this group. Unless noted, the call rests on the fitted dose curve; in most records, active means well fitted curve in the direction sought with a large enough effect; inconclusive means small, poorly fitted or top-dose-only effect, or another doubt; inactive means no such curve, though single readings can be large; an effect the other way counts as inactive or inconclusive.

O=C1N(Cc2cccnc2)C[C@@H]2C[C@@H](c3ccc(C(F)(F)F)cc3)N3CCC[C@@]123	none
Cc1cc(C)n2c(SCC(=O)Nc3c(C)n(C)n(-c4ccccc4)c3=O)nnc2n1	none | RECQ1 inh conf inactive | ADP FP counter inactive
N/C(=N\OC(=O)c1cccs1)c1cccc([N+](=O)[O-])c1	RECQ1 inh-1 45µM | RECQ1 inh-2 inactive
OCC1OC(c2ccccc2)C=CC1Oc1ccc(C2CCCC2)cc1 (configuration not stated)	none (no result: GoLoco inh red, ERG-DNA inh)
CC/C(C)=N/O	none (no result: BLM inh, ERG-DNA inh)
O=[N+]([O-])c1ccc(-c2cnc(SCc3ccccc3Cl)[nH]2)cc1	RECQ1 inh-1 inconclusive | RECQ1 inh-2 inactive
COc1ccc(NC(=O)CCNS(=O)(=O)c2ccc3c(c2)CCC(=O)N3)cc1	none | RECQ1 inh conf inactive | ADP FP counter inconclusive
COc1ccc(-n2c(Cc3cccn3C)nnc2SCC(=O)Nc2ccc(C(C)=O)cc2)cc1	RECQ1 inh-1 22µM | RECQ1 inh-2 inactive
CC1=Nc2ccccc2/C1=C/c1sc(=N)n(-c2nccs2)c1O	RECQ1 inh-1 18µM | RECQ1 inh conf inactive | ADP FP counter inactive
CCOC(=O)C1=NN(c2ccc(Cl)cc2Cl)C(C)(C(=O)OCC)C1 (configuration not stated)	none (no result: GoLoco inh red, RECQ1 inh-1, BLM inh, ERG-DNA inh)
OC1(C#CCN2CCOCC2)CCCCC1	none
CCN1/C(=C/c2cc[n+](CCCS(=O)(=O)[O-])c3ccccc23)Sc2ccccc21	RECQ1 inh-1 inconclusive, ERG-DNA inh inconclusive | RECQ1 inh-2 56µM
Cn1c(NCCCO)nc2c1c(=O)n(Cc1ccccc1F)c(=O)n2C	none
O=C(NCc1cccc(F)c1)C1=Cc2cc(Br)ccc2OC1	none (no result: GoLoco inh red, RECQ1 inh-1)
O=C(NC(Cc1ccccc1)C(=O)O)/C(=C/c1ccccc1)NC(=O)c1cccc(Br)c1 (configuration not stated)	none | RECQ1 inh conf inactive | ADP FP counter inconclusive
CCN(CC)S(=O)(=O)c1ccc(C(=O)NCc2n[nH]c(=S)n2-c2ccc(Cl)c(Cl)c2)cc1	none | RECQ1 inh conf inactive | ADP FP counter inactive
CCCN(CCC)S(=O)(=O)c1ccc(C(=O)Nc2ccc(OCC(=O)N3CCOCC3)cc2)cc1	none | RECQ1 inh conf inactive | ADP FP counter inactive
CCOC(=O)C1OC2(CCCC2)OC1C(=O)OCC (configuration not stated)	none (no result: GoLoco inh red, TexasRed fluor, RECQ1 inh-1, TRb-SRC2 inh, BLM inh)
CCOC(=O)OCC1C=C[C@H](c2cc(-c3ccccc3)ccc2O)C(c2ccc(C(C)=O)cc2)O1 (some centres not stated)	none (no result: GoLoco inh red, ERG-DNA inh)
Cc1ccccc1NS(=O)(=O)c1ccc(OCC(=O)N2CCCC2)cc1	none
COC(=O)c1ccc(NC(=O)C(=O)NCCc2sc(-c3cccc(F)c3)nc2C)cc1	none (no result: GoLoco inh red, RECQ1 inh-1)
CC[C@H](C)[C@H](NC(=O)[C@H](Cc1ccc(O)cc1)NC(=O)[C@H](CCCNC(=N)N)NC(=O)[C@H](CCCNC(=N)N)NC(=O)[C@H](CC(C)C)NC(=O)[C@H](CCC(N)=O)NC(=O)[C@@H](NC(=O)[C@H](CCC(=O)O)NC(=O)[C@H](Cc1ccc(O)cc1)NC(=O)[C@H](CCC(N)=O)NC(=O)[C@H](C)NC(=O)[C@H](CCCNC(=N)N)NC(=O)[C@H](CCC(N)=O)NC(=O)[C@H](CCC(=O)O)NC(=O)[C@H](Cc1cnc[nH]1)NC(=O)[C@@H](NC(=O)[C@H](C)NC(=O)[C@H](Cc1ccc(O)cc1)NC(=O)[C@H](CC(=O)O)NC(=O)CNC(=O)[C@@H]1CCCN1C(=O)[C@H](Cc1ccc(O)cc1)NC(=O)[C@H](CCSC)NC(=O)[C@@H]1CCCN1C(=O)[C@H](CCC(=O)O)NC(=O)[C@H](CC(C)C)NC(=O)[C@@H]1CCCN1C(=O)[C@H](C)N)[C@@H](C)O)[C@@H](C)O)C(=O)N[C@@H](CC(N)=O)C(=O)N[C@H](C(=O)N[C@@H](CC(C)C)C(=O)N[C@H](C(=O)N[C@@H](CCCNC(=N)N)C(=O)N1CCC[C@H]1C(=O)N[C@@H](CCCNC(=N)N)C(=O)N[C@@H](Cc1ccc(O)cc1)C(N)=O)[C@@H](C)O)[C@@H](C)O	none (no result: GoLoco inh red, ERG-DNA inh)
COc1ccc(NCc2nnc(SCC(=O)Nc3nc(-c4ccccc4)cs3)n2-c2ccccc2)cc1	none | RECQ1 inh conf inactive | ADP FP counter inconclusive
Cn1cnc2nc(NCCO)nc(NCc3ccccc3)c21	none (no result: BLM inh, ERG-DNA inh)
CCCC[C@@H]1CN2[C@H](c3ccc(Br)cc3)[C@@H](C)CC[C@H]2C(=O)O1	none (no result: GoLoco inh red, ERG-DNA inh)
O=C1CC(Nc2ccc(N3CCOCC3)cc2)C(=O)N1c1cccc(C(F)(F)F)c1 (configuration not stated)	RECQ1 inh-1 inconclusive | RECQ1 inh-2 inactive
Cc1cc2nc3ccc(=[N+](C)C)cc-3sc2cc1N	TexasRed fluor 45µM[fluorescent], RECQ1 inh-1 16µM, TRb-SRC2 inh 7.9µM, BLM inh 16µM, ERG-DNA inh inconclusive | RECQ1 inh conf 3.5µM | ADP FP counter 7.1µM | RECQ1 inh-2 16µM
Cc1ccc(-n2c(Cc3cccn3C)nnc2SCC(=O)NCc2ccco2)cc1	RECQ1 inh-1 22µM | RECQ1 inh conf inactive | ADP FP counter inactive | RECQ1 inh-2 inactive
Cc1ccccc1C(=O)N/N=C/c1ccc([N+](=O)[O-])s1	none (no result: ERG-DNA inh)
Cc1c(Cl)cnn1CC(=O)NC1C(=O)N2C(C(=O)O)=C(CSc3nnnn3C)CSC12 (configuration not stated)	none
C=C(C)C(=O)C1CCCCC1	none (no result: ERG-DNA inh)
CN(C)c1ccc(-c2cncnc2Nc2ccccc2)cc1	none (no result: TexasRed fluor, TRb-SRC2 inh, ERG-DNA inh)
Cc1c(Cl)cccc1N=Cc1ccc([N+](=O)[O-])s1	RECQ1 inh-1 inconclusive | RECQ1 inh-2 inconclusive
Nc1ccc(Cl)cc1Cl	none (no result: BLM inh, ERG-DNA inh)
O=C(O)c1cc([N+](=O)[O-])ccc1N1CCCCC1	none
O=C(CSc1nc2ccccc2c(=O)[nH]1)c1ccc(O)c(O)c1	RECQ1 inh-1 8.9µM (no result: ERG-DNA inh) | RECQ1 inh conf inconclusive | ADP FP counter inconclusive | RECQ1 inh-2 16µM
COc1ccc(-n2c(CNc3ccc(C)cc3)nnc2SCC(=O)Nc2nc(-c3ccccc3)cs2)cc1	none
Cc1nn(CC(=O)NC2C(=O)N3C(C(=O)O)=C(CSc4nnnn4C)CSC23)cc1Br (configuration not stated)	none | RECQ1 inh conf inactive | ADP FP counter inconclusive

Bioassay records (PubChem BioAssay)
